D2 ag-1 = Beta-Arrestin HTS for Positive Allosteric Modulators of the Human D2 Dopamine Receptor: Agonists; D(2) dopamine receptor (Homo sapiens), P14416; DiscoveRx PathHunter D2 beta-arrestin, luminescence, 90 min; 100% = 57 uM dopamine signal; activation, % (no concentration beside the values); 0.084% of 360,000 active; AID 624465, 2012; in the data active = activation above about 40%; inconclusive = between about 15% and that limit
Target sequence (P14416 whole entry, looked up): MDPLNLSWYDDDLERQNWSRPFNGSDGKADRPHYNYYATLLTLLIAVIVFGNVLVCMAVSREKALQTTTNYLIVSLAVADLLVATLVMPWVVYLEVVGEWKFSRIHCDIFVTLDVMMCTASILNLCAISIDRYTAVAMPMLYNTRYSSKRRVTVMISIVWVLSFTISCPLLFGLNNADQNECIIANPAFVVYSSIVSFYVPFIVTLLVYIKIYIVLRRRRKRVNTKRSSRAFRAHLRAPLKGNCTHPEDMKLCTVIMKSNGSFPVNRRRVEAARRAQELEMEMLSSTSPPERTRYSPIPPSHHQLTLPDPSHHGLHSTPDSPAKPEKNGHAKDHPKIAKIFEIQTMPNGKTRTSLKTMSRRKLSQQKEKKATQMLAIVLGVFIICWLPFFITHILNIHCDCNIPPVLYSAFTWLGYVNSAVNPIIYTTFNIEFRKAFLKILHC
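DiscoveRx PathHunter D2 beta-arrestin cells (2,100/well) attached overnight, then compound-stimulated 90 min at 37 C in HBSS/10 mM HEPES/0.1% Tween-20 buffer; beta-galactosidase complementation read by luminescence after 1 h at ambient temperature. Dopamine 57 uM final (EC100) as control.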
D2 ag-2 = HTS Assay for Allosteric Agonists of the Human D2 Dopamine Receptor: Primary Screen for Agonists. D(2) dopamine receptor (Homo sapiens), P14416. HEK293 T-REx D2 cells, calcium flux agonist mode. activation, % at 2 µM. 0.53% of 340,000 active;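 active = activation over 3 SD above normal in the single-dose calcium agonist read, cut at about 30% in these data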; also: 0% is about no effect
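Agonism scored from kinetic calcium signal (1 read/sec, 180 s) following compound pin transfer, after a 10 s baseline. Cells: HEK293 Trex line expressing inducible D2 receptor coupled to calcium, dye-loaded after overnight culture at 30 C.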
D2 PAM-1 = HTS Assay for Positive Allosteric Modulators of the Human D2 Dopamine Receptor: Primary Screen for Potentiators; HEK293 T-REx D2, calcium flux, EC20 dopamine potentiation; potentiation, % at 10 µM; 0.34% of 340,000 active; AID 485347, 2010;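 active = potentiation over 3 SD above the plate norm, cut at about 30% in these data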; also: 0% is about no effect
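Tetracycline-induced Hek293 Trex D2 cells, force-coupled to calcium, loaded with no-wash calcium dye. Compound added with 180 s kinetic read for agonism, then EC20 dopamine and a further 180 s read for potentiation.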
D2 PAM-2 = Beta-Arrestin HTS for Positive Allosteric Modulators of the Human D2 Dopamine Receptor: Potentiators | DiscoveRx D2 beta-arrestin cells, luminescence, 90 min; 100% = 57 uM dopamine signal | potentiation, % (test concentration not listed) | 0.23% of 360,000 active; in the data active = potentiation above about 50%; inconclusive = mostly about 30% to 49%
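D2 cells co-treated with compound plus 50 nM dopamine (EC20) for 90 min at 37 deg C to detect potentiation. Beta-arrestin recruitment was read as enzyme-fragment luminescence after 1 h at ambient temperature. Full response was set by 57 uM dopamine.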
D2 antagonist = HTS Assay for Allosteric Antagonists of the Human D2 Dopamine Receptor: Primary Screen for Antagonists | D(2) dopamine receptor (Homo sapiens), P14416 | HEK293 TREx D2 cells, calcium flux, dopamine EC80 | inhibition, % at 10 µM | 2% of 340,000 active | AID 485344, 2010; in the data active = inhibition above about 30%; inactive = below that, where a call was filed; also: 0% is about no effect
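Tetracycline-induced HEK293 TREx cells expressing D2 receptor forced-coupled to calcium signalling, loaded with no-wash calcium dye. Compounds added and calcium flux read 180 s, then dopamine added at EC80 and read a further 180 s.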
* marks the source's active call; other numbers are inactive results; ? = inconclusive; . = no result given. Rows were chosen to be rich in hits. Some 2.4% of all compounds tested hit in one or more screens of this group.

SMILES | D2 ag-1 | D2 ag-2 | D2 PAM-1 | D2 PAM-2 | D2 antagonist
Cc1oc2ncn(CC(C)C)c(=O)c2c1C(=O)NCCCN1CCC(C)CC1 | . | -0.4 | -16.0 | . | .
CCOC(=O)c1ccc(NC(=O)N2CCN(C3CCCCC3)CC2)cc1 | -0.7 | -0.8 | -2.7 | -15.3 | 34.4*
COc1ccc(CCC(C)NC2C3CC4CC(C3)CC2C4)cc1 (stereo unspecified) | -1.2 | 0.8 | -18.2 | -15.4 | 40.0*
Cc1csc(SCC(=O)Nc2ccccc2C)n1 | -3.6 | -0.5 | 16.8 | -23.3 | 7.1
Cc1ccccc1NC(=O)Cn1nc(-c2ccc(F)cc2)c2cnc3ccccc3c21 | . | -1.3 | 5.4 | . | .
O=C(NCCc1ccccc1)c1ccc(-c2ccccc2Cl)o1 | 0.6 | -1.2 | -17.6 | -97.3 | 30.2*
Cc1nnc(N/N=C/c2cccc(OCc3ccc(Cl)c(Cl)c3)c2)n1N | 14.5 | -1.1 | -9.2 | 74.3* | -29.4
COc1cc(OC)c(NS(=O)(=O)c2c(C(=O)N3CCC(C)CC3)c(C)n(C)c2C)cc1Cl | . | 1.3 | -0.7 | . | .
Cc1ccccc1OCC(=O)OCc1cc(=O)n2nc(C3CCCCC3)sc2n1 | . | 0.6 | -2.7 | . | .
CCCCNS(=O)(=O)c1ccc(NC(=O)Cc2ccc(OC)cc2)cc1 | 1.6 | 0.1 | -7.2 | -4.9 | -3.7
CC(C)OC(=O)c1ccc(NC(=O)c2cncc(Br)c2)cc1 | 1.1 | 0.6 | 4.0 | 3.6 | 44.6*
COc1ccc(NC(=S)N2CCN(C(=O)c3ccco3)CC2)cc1 | -2.6 | 2.8 | -9.2 | -5.1 | 32.3*
Cc1ccccc1NC(=O)c1sc(Cl)nc1-c1ccccc1 | -2.1 | -0.1 | -0.8 | 7.7 | 30.7*
O=C(CN1CCN(c2ccccc2)CC1)NC(=O)NCc1ccco1 | 1.5 | 38.9* | -11.2 | -0.5 | -15.0
COc1ccc(OCC(O)CNC(=O)Nc2cc(C)cc(C)c2)cc1 (stereo unspecified) | -5.5 | -1.1 | -16.1 | -27.3 | 30.1*
COc1ccc(CN(C)CC(O)COC(c2ccc(OC)cc2)c2ccc(OC)cc2)cc1 (stereo unspecified) | 1.1 | 0.6 | -4.4 | -6.6 | 39.3*
COc1ccccc1N1CCN(Cc2cc3c(cc2Br)OCCO3)CC1 | -18.1 | -1.3 | -27.1 | -17.6 | 104.2*
Cc1noc(C)c1S(=O)(=O)N1CCCC(C(=O)Nc2ccc(C(C)C)cc2)C1 (stereo unspecified) | . | -0.4 | -6.2 | . | .
Cn1c(CC(=O)Nc2ccc(Cl)c(Cl)c2)nnc1SCC(=O)Nc1nccs1 | -1.3 | -0.2 | 8.1 | -4.6 | -26.0
CN(CC(=O)Nc1ccc(S(=O)(=O)N2CCCC2)cc1)CC(=O)Nc1ccc(F)c(F)c1F | 0.8 | 1.8 | 5.6 | 0.0 | 12.1
COc1ccccc1CN1C(=O)[C@@H]2C(CCC(N)=O)NC3(C(=O)Nc4c3ccc(Cl)c4C)[C@@H]2C1=O (stereo partly specified) | -1.4 | 0.2 | 32.4* | -0.5 | -2.8
COc1ccccc1C(=O)NCCC(=O)NC(C)c1ccc(-n2ccnc2)cc1 (stereo unspecified) | -2.7 | 0.4 | -2.5 | -15.4 | 32.7*
N=c1c(C(=O)NCC2CCCO2)cc2c(=O)n3ccccc3nc2n1Cc1ccc(Cl)cc1 (stereo unspecified) | -3.0 | -0.5 | -15.3 | -17.1 | 55.3*
Cc1ccccc1-n1c(SCC(=O)Nc2ccc(Cl)cc2Cl)nc(O)cc1=O | . | -0.1 | -6.5 | . | .
CCOC(=O)c1cc(C(C)(C)C)nc(SC)c1C#N | -6.3 | -0.7 | 7.4 | -15.5 | -17.0
SMILES | D2 ag-1 | D2 ag-2 | D2 PAM-1 | D2 PAM-2 | D2 antagonist
Cc1cccc(N2CCN(Cc3nc(-c4ccccc4Cl)oc3C)CC2)n1 | 3.3 | 1.7 | -5.3 | -6.8 | 39.5*
Cc1ccc(S(=O)(=O)N(C)C)cc1NC(=O)CSc1ccc2c(c1)OCCO2 | 1.5 | 0.1 | -1.5 | -22.1 | 36.3*
N/C(Cc1ccc([N+](=O)[O-])cc1)=N\OC(=O)c1ccc2ccccc2c1 | ? | 0.7 | -2.5 | 143.0* | -4.6
CCn1nnnc1NCc1ccc(Cl)cc1 | -0.5 | 0.6 | 13.7 | -6.2 | 46.7*
NS(=O)(=O)c1ccc(CCNC(=O)CNC(=O)c2ccc(Br)o2)cc1 | -3.4 | -0.1 | -25.3 | -5.4 | 65.8*
COc1ccccc1CCNC(=O)C(=O)NCC1OCCN1S(=O)(=O)c1ccc(Cl)cc1 (stereo unspecified) | -3.5 | 0.7 | -3.0 | -5.0 | 36.3*
O=C(Nc1ccccc1F)c1ccc(Cn2nc(N3CCN(c4ccccc4)CC3)ccc2=O)o1 | . | -0.4 | 0.9 | . | .
Cc1c(Cl)cccc1NC(=O)CN1C(=O)COc2ccc(S(=O)(=O)N3CCCCCC3)cc21 | . | -0.4 | 2.8 | . | .
COc1cccc(C(=O)NC2CCN(CC(=O)NCc3ccccc3F)CC2)c1 | -1.7 | -0.8 | -2.4 | -1.8 | 10.5
CCOc1ccc(N2CC(C(=O)Nc3ccccc3F)CC2=O)cc1 (stereo unspecified) | -3.1 | -1.3 | -3.2 | -6.1 | 33.7*
Cc1cc(O)c(C(c2ccccc2)N2CCN(c3ccccc3)CC2)c(=O)n1Cc1ccco1 (stereo unspecified) | . | . | -4.8 | . | .
CCc1ccc(N(CC(=O)NC(C)(C)CC)C(=O)CCC(=O)Nc2nccs2)cc1 | -4.8 | 0.4 | -10.0 | -4.2 | -0.2
Cc1ccc(-n2nnnc2CNC(=O)c2ccc(F)cc2)cc1C | . | -0.5 | -6.7 | . | .
CC(C)(C)C(=O)NC1CCN(C(=O)N2CCCC2)CC1 | 1.9 | 0.8 | . | 5.4 | 32.4*
C[C@H]1O[C@@H](O[C@H]2CC[C@@]3(C)C(CC[C@]4(C)C3C=C[C@]35OC[C@@]6(CCC(C)(C)C[C@H]63)[C@@H](O)C[C@]54C)[C@]2(C)CO)[C@H](O)[C@@H](O[C@@H]2O[C@H](CO)[C@@H](O)[C@H](O)[C@H]2O)[C@H]1O (stereo partly specified) | 1.0 | . | . | -34.8 | .
COc1cccc(CNS(=O)(=O)c2cc(Br)cc3c2N(C(C)=O)C(C)C3)c1 (stereo unspecified) | -1.3 | 0.2 | -23.1 | -12.7 | 39.9*
COc1ccc(/C=C/C(=O)NCC(=O)N/N=C/c2cc(Br)ccc2OC)cc1 | 2.0 | 0.3 | -17.9 | -18.9 | 69.5*
O=[N+]([O-])c1cccc(-c2ccc(CN3CCCCC3)o2)c1 | -7.9 | 0.8 | -26.8 | -19.0 | 80.7*
COc1ccccc1C1NC(=O)NC(C)=C1C(=O)OCc1ccccc1 (stereo unspecified) | 8.0 | 0.7 | 6.3 | -2.4 | 5.5
COC(=O)c1ccc(Nc2ncnc3c2nc2n3CCCC2)cc1 | . | 0.3 | 3.1 | . | .

High-throughput results as filed in PubChem BioAssay.
